Assay results from PubChem BioAssay (NCATS).
“And” between values parts separate entries of the source, which are not always exact repeats. Equal entries are not always repeated. Results filed as inconclusive are left out. The source made the active and inactive calls. The call rests on the fitted dose curve; in most records, active means well fitted cell-killing curve with a large enough effect; inconclusive means small, poorly fitted or top-dose-only effect, or effect the other way; inactive means flat fitted curve, though single readings scatter.

test: qHTS assay for cell viability of HEK293 cells (AID 743288); conditions: ATP luminescence (CellTiter-Glo), 18 h; max response: hits give low values; further: nearly all actives have a fitted effect of over 50% in size
Excerpt: National Center for Advancing Translational Sciences [NCATS]
NIH Chemical Genomics Center [NCGC]
U.S. Environmental Protection Agency [EPA]
National Institutes of Environmental Health Sciences [NIEHS]
National Toxicology Program [NTP]
U.S. Food and Drug Administration [FDA]
The CellTiter-Glo Luminescent Cell Viability Assay (Promega, Madison, WI) is a homogeneous method to determine the number of viable cells in culture based on quantitation of the ATP present, which signals the presence of metabolically active cells. This cell viability assay was used to screen environmental chemicals in the Hek293 cell line.
Tox21 Assay Protocol Summary:
Cell viability after compound treatment was measured using a luciferase-coupled ATP quantitation assay (CellTiter-Glo viability assay, Promega, Madison, WI) in parental HEK293 cells. Total intracellular ATP content corresponds to the number of metabolically competent cells after compound treatment. The cells were dispensed at 2,000 cells/5 uL/well in 1,536-well white/solid bottom assay plates using a Flying Reagent Dispenser (Aurora Discovery, San Diego, CA). The cells were incubated a minimum of 5 h at 37 C, followed by the addition of 23 nL of compounds dissolved in DMSO, positive controls or DMSO only using a pintool work station (Kalypsys, San Diego, CA). The assay plates were incubated for 18 h at 37 C, followed by the addition of 5 uL/well of CellTiter-Glo reagent. After 30 min incubation at room temperature, the luminescence intensity of the plates was measured using a ViewLux plate reader (PerkinElmer, Shelton, CT).
On the % scale 0 is the no-effect control and ±100 the full control effect; potency means the concentration at half of the fitted maximal effect.

Compound | max response | Potency
CCC(=O)OCCc1ccccc1 | -5.25% (inactive) | –
CCCCCCCCCCCCCCCC | -2.82% (inactive) | –
O=C(O)CCCCCCCCCCC(=O)O | -10.8% (inactive) | –
OC1CCCCCCCCCCC1 | -8% (inactive) | –
S=C([S-])NCCNC(=S)[S-].S=C([S-])NCCNC(=S)[S-].[Mn+2].[Zn+2] | 2.96% (inactive) | –
O=S(c1ccc(Cl)cc1)c1cc(Cl)c(Cl)cc1Cl (stereo not given) | -14.5% (inactive) | –
C[Si]1(C)N[Si](C)(C)N[Si](C)(C)N1 | -3.76% (inactive) | –
C=C(C)C(=O)OCCCCCCCCCCCCCCCC | -1.34% (inactive) | –
CCCCC(CC)COP(=O)(O)OCC(CC)CCCC (stereo not given) | -5.86% (inactive) | –
CC(C)CCCCCOC(=O)CS | -8.32% (inactive) | –
CC(C)(N=C=O)c1cccc(C(C)(C)N=C=O)c1 | -12% (inactive) | –
C=C(C)C(=O)OCC[N+](C)(C)C | -15.2% (inactive) | –
C=CC(=O)OCC[N+](C)(C)C | -5.74% (inactive) | –
COc1ccccc1NC(=O)CC(C)=O | -19.2% (inactive) | –
CCCCN(CCCC)CCCC | -10.1% (inactive) | –
CCC(O)OCCCOC (stereo not given) | -3.1% (inactive) | –
CCOCCOCCOCC | -13.3% (inactive) | –
C=C(C)C(=O)OCCC[Si](OC)(OC)OC | -1.87% (inactive) | –
COCCOCCOCCO | -7% (inactive) | –
NN(c1ccccc1)c1ccccc1 | -10.4% (inactive) | –

Compound | max response | Potency
COC(=O)c1ccccc1S(=O)(=O)NC(=O)Nc1nc(OC(F)F)cc(OC(F)F)n1 | 0.401% (inactive) | –
NCCCCCCCCCCCC(=O)O | 6.09% (inactive) | –
Cc1cc(C)c(N)c(Cl)c1 | -10.1% (inactive) | –
CC(COc1ccc(C(C)(C)C)cc1)OS(=O)OCCCl (stereo not given) | -26.1% (inactive) | –
CCCCC(CC)COC(=O)/C=C\C(=O)OCC(CC)CCCC (stereo not given) | -2.82% (inactive) | –
Fc1ccc(Br)cc1 | -0.046% (inactive) | –
CCNc1nc(N)nc(Cl)n1 | -4.19% (inactive) and 3.18% (inactive) | –
CCCCCCCCCC[N+](C)(C)Cc1ccccc1 | -27.5% (inactive) | –
COC(=O)C(C)Oc1ccc(Oc2ncc(C(F)(F)F)cc2Cl)cc1 (stereo not given) | -21.9% (inactive) | –
CC/C(=C(\c1ccc(O)cc1)c1ccc(OCCN(C)C)cc1)c1ccccc1 | – | 25.1 µM (active)
CCOC(=O)CC(O)(CC(=O)OCC)C(=O)OCC | 3.07% (inactive) | –
CCOCCOCCOCCO | -2.83% (inactive) | –
CC1(C)C(=O)N(Br)C(=O)N1Cl | -4.13% (inactive) | –
Nc1cc(Cl)c(O)c(Cl)c1 | -19.5% (inactive) | –
CCCCCCCCCCCCCCCO | -19.2% (inactive) | –
CSC(=O)c1cccc2nnsc12 | 3.92% (inactive) | –
Cn1sccc1=O | -4.03% (inactive) | –
O=C(O)C(c1ccc(Cl)cc1)c1ccc(Cl)cc1 | 0.137% (inactive) | –
O=C(O)CN(CCO)CCN(CC(=O)O)CC(=O)O | -11.1% (inactive) | –
CCOC(=O)[C@H](C)Oc1ccc(Oc2nc3ccc(Cl)cc3o2)cc1 | -6.11% (inactive) | –
